Drawing on PubChem BioAssay (Tox21), this text covers Potency, outcome and activity change, positive = activation for 9 compounds.

A number with no mark means an inactive call. Inconclusive results are not listed. The source made the active and inactive calls. Unless noted, calls follow the shape of the dose curve; as a rule, active = well fitted curve in the direction sought with a large enough effect in the repeat runs; inconclusive = weak or mixed curves; inactive = no such curve, though single readings can be large; an effect the other way counts as inactive or inconclusive.

Assay [1] deals with Luciferin 4-monooxygenase (Photinus pyralis) (UniProt P08659). The assay is described as follows: qHTS assay to identify small molecule inhibitors of firefly luciferase (AID 1224835). Also: nearly all actives have a fitted effect of over 25% in size. Also: potency is read from the fitted curve at half-maximal effect. The method in brief:
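Inhibition of purified Photinus luciferase is measured by luminescence. Substrate levels (D-luciferin, ATP) sit at their KM values. Each compound is tested in a concentration series.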

Assay [2] is described as follows: qHTS assay to identify small molecule agonists of the constitutive androstane receptor (CAR) signaling pathway - cell viability counter screen (AID 1224836). Also: nearly all actives have a fitted effect of over 45% in size. The method in brief: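 Counter screen multiplexed with the CAR reporter readout: HepG2 cells co-transfected with hCAR and the CYP2B6-2.2kb construct receive a 15-concentration compound series and 0.75 uM PK11195 (final), then CellTiter-Fluor fluorescence is read after 23 h.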
For orientation: Quantitative high-throughput screening tests each substance at several concentrations.

Assay [3] is described as follows: qHTS assay to identify small molecule antagonists of the constitutive androstane receptor (CAR) signaling pathway - cell viability counter screen (AID 1224837). Also: nearly all actives have a fitted effect of over 45% in size. The method in brief:
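HepG2 cells stably carrying hCAR and CYP2B6-2.2kb reporter, stimulated with 50 nM CITCO and compounds at 15 concentrations for 23 h at 37 C. Viability measured by CellTiter-Fluor fluorescence.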

For assay [4], the target named is Nuclear receptor subfamily 1 group I member 3 (Homo sapiens) (UniProt Q14994). Nature of the assay: qHTS assay to identify small molecule antagonists of the constitutive androstane receptor (CAR) signaling pathway (AID 1224838). Also: nearly all actives have a fitted effect of over 40% in size. The method in brief:
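HepG2 cells stably carrying hCAR and a CYP2B6-2.2kb luciferase reporter, seeded 4 hrs before compound (15 concentrations). Stimulated with 50 nM CITCO for 24 hr at 37 C. ONE-Glo luminescence read after 30 min at room temperature.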

Assay [5] shares this target. The assay is described as follows: qHTS assay to identify small molecule agonists of the constitutive androstane receptor (CAR) signaling pathway (AID 1224839). Also: nearly all actives have a fitted effect of over 15% in size. Also: potency is read from the fitted curve at half-maximal effect. The method in brief: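 A 15-concentration quantitative screen uses HepG2 cells co-transfected stably with human CAR and CYP2B6-2.2kb reporter. Treatment lasts 24 h with 0.75 uM PK11195 final present; ONE-Glo luminescence is the signal.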

The nature of assay [6]: qHTS assay to identify small molecule antagonists of the estrogen related receptor signaling pathway with the pleiotropic PPARgamma coactivator (PGC) from Tox21 10K library - cell viability counter screen (AID 1224840; active = well fitted cell-killing curve with a large enough effect in the repeat runs, not every such curve was filed as active; also: nearly all actives have a fitted effect of over 40% in size). The method, boiled down: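 PGC/ERR cells (2,000/well) plated 6 h, then compound-treated for 17.5 h at 37 C. Viability measured by CellTiter-Fluor fluorescence after 30 min at 37 C, multiplexed with the pathway assay.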

A short description of assay [7]: qHTS assay to identify small molecule agonists of the hypoxia (HIF-1) signaling pathway - cell viability counter screen (AID 1224844; calls by dose curve; also: nearly all actives have a fitted effect of over 50% in size). The method in brief: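 HRE-bla ME-180 cells, 2,000/well in 0.5% dialyzed FBS medium, treated 17 h at 37C with compounds. Viability read in the same wells as the bla reporter, by CellTiter-Glo luminescence after 30 min at room temperature.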

A short description of assay [8]: qHTS assay to identify small molecule agonists of H2AX (AID 1224845; active = well fitted activation curve with a large enough effect in the signal ratio in the repeat runs, not every such curve was filed as active; the % refers to the signal ratio). The method, boiled down:
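Phospho-H2AX Ser139 measured by HTRF (ex 320 nm; em 665 and 620 nm) after 24 hr antibody incubation. Compounds, 15 concentrations, 0.76% DMSO, were applied to CHO-K1 cells for 3hr at 37C before lysis.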

A short description of assay [9]: qHTS assay to identify small molecule agonists of the hypoxia (HIF-1) signaling pathway (AID 1224846; active = well fitted activation curve with a large enough effect in the signal ratio in the repeat runs, not every such curve was filed as active; the % refers to the signal ratio). The method in brief: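 HRE-bla ME-180 beta-lactamase reporter cells in medium with 0.5% dialyzed FBS, pre-incubated 5 h then exposed to compounds 17 h at 37C, 5% CO2; reporter induction read with CCF4-AM FRET substrate.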
The nature of assay [10]: qHTS assay to identify small molecule agonists of H2AX - cell viability counter screen (AID 1224847; calls by dose curve; also: top concentration of the series differs between compounds; nearly all actives have a fitted effect of over 30% in size). The method in brief: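 We seed wild-type CHO-K1 cells overnight, treat them for 3 hr at 37C with compounds in 15-concentration series, and quantify remaining viability by CellTiter-Glo luminescence.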
Assay [11] in a line: qHTS RealTime-Glo MT Cell Viability Assay in HepG2 cells - 24 hour (AID 1224867). Also: nearly all actives have a fitted effect of over 50% in size. The method, boiled down: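 Real-time, nonlytic viability: 600 HepG2 cells/well mixed with NanoLuc enzyme plus prosubstrate; 5 h settle, compound (DMSO) added by pintool; luminescence monitored over 40 h at 37 C.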
Assay [12] in a line: qHTS RealTime-Glo MT Cell Viability Assay in HepG2 cells - 40 hour (AID 1224870). Also: nearly all actives have a fitted effect of over 50% in size. The method, boiled down:
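Real-time viability: cells seeded at 600 per well together with NanoLuc and cell-permeant prosubstrate, compounds added after 5 h incubation. Luminescence tracked at 0, 8, 16, 24, 32 and 40 h of exposure.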

Assay [13] can be described thus: qHTS assay to identify small molecule antagonists of the estrogen related receptor (ERR) signaling pathway from Tox21 library - cell viability counter screen (AID 1224834). Also: nearly all actives have a fitted effect of over 30% in size. The method in brief: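 ERR reporter cells, 2,000 per well, rested 6 h, then exposed to compound in DMSO for 17.5 hours at 37 C. Viability read as fluorescence after 30 min with CellTiter-Fluor.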

Assay [14] can be described thus: qHTS assay to identify small molecule antagonists of the estrogen related receptor signaling pathway with the pleiotropic PPARgamma coactivator (PGC) from Tox21 10K library (AID 1224841; call rule not given here; also: actives are mostly falling curves and most rising ones were filed inactive; nearly all actives have a fitted effect of over 50% in size). The method in brief: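 PGC/ERR cell line, 2,000 cells/well, pre-incubated 6 hours at 37 C, then exposed to compounds for 18 hours at 37 C; luciferase read with One-Glo luminescence after 30 min at room temperature.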

Assay [15] can be described thus: qHTS assay to identify small molecule agonists of the estrogen related receptor signaling pathway with the pleiotropic PPARgamma coactivator (PGC) from Tox21 10K library (AID 1224842). Also: nearly all actives have a fitted effect of over 15% in size. The method, boiled down:
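Luminescence from One-Glo (30 min, room temperature) measured after PGC/ERR cells had 18 h at 37 C with pinned compound (23 nL in DMSO). Cells had been seeded at 2,000 per well and pre-incubated 6 h.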

Assay [16] deals with Thyrotropin receptor (Homo sapiens) (UniProt P16473). The assay is described as follows: qHTS assay to identify small molecule agonists of the thyroid stimulating hormone receptor (TSHR) signaling pathway (AID 1224843; calls by dose curve; also: nearly all actives have a fitted effect of over 45% in size; also: potency is read from the fitted curve at half-maximal effect). The method, boiled down:
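HEK293 cells stably bearing the thyrotropin receptor were plated at 800 cells/well and challenged with compound (30 min, RT). Accumulated cAMP was quantified via cAMP-d2 competing for cryptate-tagged antibody.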

A short description of assay [17]: qHTS assay to identify small molecule antagonists of the estrogen related receptor (ERR) signaling pathway from Tox21 library (AID 1224848). Also: nearly all actives have a fitted effect of over 50% in size. The method in brief:
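Reading was by luminescence 30 min after ONE-Glo addition. Before that, ERR cells at 2,000 per well had rested 6 h at 37 C/5% CO2 and then received pin-tooled compounds in DMSO for 18 h at 37 C.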

Assay [18] is described as follows: qHTS RealTime-Glo MT Cell Viability Assay in HEK293 cells - 32 hour (AID 1224868). The method, boiled down:
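Cells + reagent dispensed (600 cells/well, HEK293) → 5 h at 37 C/5% CO2 → 23 nL compound in DMSO pinned → 40 h at 37 C → luminescence read at 0, 8, 16, 24, 32, 40 h.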

Assay [19] is described as follows: A CellTox Green Cytotoxicity Assay to monitor cytotoxicity in HEK293 cells - 0 hour (AID 1224869). Also: nearly all actives have a fitted effect of over 50% in size. The method, boiled down: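 HEK293 cells, 600/well, were preincubated 5 hours and then exposed to compounds at 37 C for up to 40 hours. A cell-impermeant cyanine dye staining dead-cell DNA was read by fluorescence at 0, 8, 16, 24, 32 and 40 h time points.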
A short description of assay [20]: qHTS assay to identify small molecule agonists of the estrogen related receptor (ERR) signaling pathway from Tox21 library (AID 1224849; calls by dose curve; also: nearly all actives have a fitted effect of over 15% in size). The conditions noted are these: ERR reporter cell line, ONE-Glo luciferase, 18 h; at 92.4 µM (top of the series) unless noted. The method in brief:
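ERR reporter cells (NTP line) pre-incubated 6 hours at 37 C, then exposed to compounds for 18 hours at 37 C. ONE-Glo luciferase luminescence was read after 30 minutes at room temperature.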
% is scaled to controls: 0 for no effect and ±100 for the full control effect.

Sequence of Thyrotropin receptor (Homo sapiens) (P16473 whole entry, looked up): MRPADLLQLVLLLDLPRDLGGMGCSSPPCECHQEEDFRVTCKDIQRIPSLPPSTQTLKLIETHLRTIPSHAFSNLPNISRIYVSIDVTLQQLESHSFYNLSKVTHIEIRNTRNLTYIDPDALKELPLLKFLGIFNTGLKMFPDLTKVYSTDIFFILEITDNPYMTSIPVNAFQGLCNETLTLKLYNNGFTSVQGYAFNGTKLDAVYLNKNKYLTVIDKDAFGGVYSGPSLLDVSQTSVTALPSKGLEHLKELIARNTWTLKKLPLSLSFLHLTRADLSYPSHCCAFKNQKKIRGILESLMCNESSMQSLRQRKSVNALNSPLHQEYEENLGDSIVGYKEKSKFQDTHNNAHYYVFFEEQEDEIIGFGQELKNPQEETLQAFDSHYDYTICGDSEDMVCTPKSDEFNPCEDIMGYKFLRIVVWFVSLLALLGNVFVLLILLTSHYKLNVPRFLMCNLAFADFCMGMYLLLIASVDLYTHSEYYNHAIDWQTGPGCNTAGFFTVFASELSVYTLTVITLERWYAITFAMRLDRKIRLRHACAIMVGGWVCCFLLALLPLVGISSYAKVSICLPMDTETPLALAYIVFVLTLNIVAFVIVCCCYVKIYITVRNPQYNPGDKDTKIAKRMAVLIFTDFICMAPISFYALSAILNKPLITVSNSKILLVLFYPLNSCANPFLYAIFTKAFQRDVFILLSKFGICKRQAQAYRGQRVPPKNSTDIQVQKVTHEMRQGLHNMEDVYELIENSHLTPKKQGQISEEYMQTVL
Sequence of Luciferin 4-monooxygenase (Photinus pyralis) (P08659 whole entry, looked up): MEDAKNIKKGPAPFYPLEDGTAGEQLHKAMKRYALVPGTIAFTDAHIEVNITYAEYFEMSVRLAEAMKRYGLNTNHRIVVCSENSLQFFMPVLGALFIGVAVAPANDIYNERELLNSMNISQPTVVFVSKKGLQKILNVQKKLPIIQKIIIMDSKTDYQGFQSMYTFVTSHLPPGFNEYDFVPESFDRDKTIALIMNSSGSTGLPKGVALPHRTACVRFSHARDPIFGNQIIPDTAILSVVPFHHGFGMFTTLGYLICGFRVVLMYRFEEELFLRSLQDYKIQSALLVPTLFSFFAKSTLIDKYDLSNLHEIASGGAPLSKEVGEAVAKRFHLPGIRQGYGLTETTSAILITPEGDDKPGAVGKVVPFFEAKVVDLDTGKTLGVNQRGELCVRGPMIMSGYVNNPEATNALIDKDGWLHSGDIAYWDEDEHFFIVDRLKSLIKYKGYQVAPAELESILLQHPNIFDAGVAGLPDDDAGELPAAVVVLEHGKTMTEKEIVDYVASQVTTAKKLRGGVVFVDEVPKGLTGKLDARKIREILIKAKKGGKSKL
Sequence of Nuclear receptor subfamily 1 group I member 3 (Homo sapiens) (Q14994 whole entry, looked up): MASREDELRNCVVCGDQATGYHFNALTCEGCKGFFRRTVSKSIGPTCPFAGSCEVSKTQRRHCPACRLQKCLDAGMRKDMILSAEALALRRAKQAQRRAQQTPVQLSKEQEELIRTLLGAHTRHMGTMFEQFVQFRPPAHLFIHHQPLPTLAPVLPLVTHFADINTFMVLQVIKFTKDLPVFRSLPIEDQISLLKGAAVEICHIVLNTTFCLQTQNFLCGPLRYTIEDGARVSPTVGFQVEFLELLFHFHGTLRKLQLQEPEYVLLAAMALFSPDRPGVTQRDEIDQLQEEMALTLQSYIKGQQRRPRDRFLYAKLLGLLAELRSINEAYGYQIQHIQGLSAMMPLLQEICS

As for `[Cl][Sn]([Cl])([Cl])[Cl]`, the Potency result in assay [1], in [2], in assay [3], in [4], in assay [5] and in assay [6] was “inactive” in each case. Further, the Potency entry in assay [7], in [8], in assay [10], in assay [11] and in assay [12] was “inactive” throughout. Moreover, the compound was classed as inactive in [9].

For the compound `Cc1cc(C)nc(Nc2ccccc2)n1`, the Potency result in [13], in [2], in [4], in [6], in assay [14] and in [16] was “inactive” throughout. Further, the Potency result in assay [7], in [8], in [10], in [17], in [11] and in [18] was “inactive” throughout. The Potency entry in assay [19] and in [12] was “inactive” throughout. The Potency in assay [5] is 61.1 µM (active). Further, the call in assay [15] was inactive.

`Cc1cccc(C#N)c1`: the Potency result in assay [1], in assay [2], in assay [3], in assay [4], in assay [5] and in [6] was “inactive” throughout. For the same compound, the Potency entry in assay [16], in assay [7], in assay [8], in assay [10], in assay [11] and in assay [18] was “inactive” throughout. Besides, the Potency result in assay [19] and in assay [12] was “inactive” each time. Besides, in [9], the compound was called inactive.

For `CCCCOC(=O)c1ccccc1C(=O)O`, the Potency entry in assay [1], in [2], in [3], in assay [4], in assay [5] and in [6] was “inactive” in each case. Further, the Potency result in [16], in [8], in assay [10], in assay [11], in [18] and in assay [12] was “inactive” throughout.

Turning to `CC1CCCCC1NC(=O)Nc1ccccc1` (configuration not stated), the Potency is 35.6 µM (active) in assay [1] and 30.6 µM (active) in assay [5]. Besides, the Potency result in assay [2], in [3], in assay [4], in [6], in assay [14] and in assay [16] was “inactive” throughout. In addition, the Potency entry in assay [7], in [8], in assay [10], in assay [11], in assay [19] and in assay [12] was “inactive” throughout. In addition, the result in assay [15] was inactive. Also, the activity change, positive = activation in assay [20] is 4.71%.

In the case of `CC(C)NCC(O)c1ccc(N)c(C#N)c1` (configuration not stated), the Potency entry in assay [13], in assay [2], in assay [3], in [4], in [6] and in [7] was “inactive” in each case. In addition, the Potency result in assay [8], in [10], in [11], in assay [18], in assay [19] and in assay [12] was “inactive” in each case. Further, the Potency in [16] was 0.0021 µM (active). Also, the call in assay [9] was inactive.

`CS(=O)(=O)c1cc(C(F)(F)F)ccc1C(=O)c1cnoc1C1CC1`: the Potency entry in assay [1], in assay [2], in assay [3], in assay [4], in assay [5] and in assay [6] was “inactive” each time. The Potency result in assay [14], in assay [16], in [7], in assay [10], in [11] and in assay [18] was “inactive” each time. For the same compound, the Potency entry in [19] and in assay [12] was “inactive” each time. Also, the outcome in assay [15] and in assay [9] was inactive. Further, the activity change, positive = activation in assay [20] is 9.23%.

Turning to `OCCBr`, the Potency result in assay [13], in assay [2], in assay [3], in assay [6], in [16] and in [7] was “inactive” throughout. Further, the Potency entry in assay [8], in assay [10], in assay [11], in [18], in assay [19] and in [12] was “inactive” in each case. In addition, the compound was classed as inactive in assay [9].

Take `COc1cc2c(cc1OC)[C@@]13CCN4CC5=CCO[C@H]6CC(=O)N2[C@H]1[C@H]6[C@H]5C[C@H]43`: the Potency entry in [13], in assay [2], in assay [3], in assay [4], in assay [5] and in assay [6] was “inactive” throughout. Besides, the Potency result in assay [7], in assay [8], in assay [10], in assay [11] and in assay [12] was “inactive” throughout. Further, the result in assay [9] was inactive.
